From PubChem BioAssay (NCATS)
Inconclusive results are not listed. The source made the active and inactive calls. The call rests on the fitted dose curve; in most records, active means well fitted curve in the direction sought with a large enough effect; inconclusive means small, poorly fitted or top-dose-only effect, or another doubt; inactive means no such curve, though single readings can be large; an effect the other way counts as inactive or inconclusive.

Tests used:
[1] = HPAF-II 24hr Apoptosis Induction qHTS against the NCATS CANVASS Library (AID 1347356)
In short: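 500 HPAF-II cells/well; compounds in 11-pnt qHTS; 24 h, 37 C/5% CO2; Caspase-Glo 3/7 added, 15 min RT dark; luminescence read. Doxorubicin control.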

[2] = HEK293 18hr Apoptosis Induction qHTS against the NCATS CANVASS Library (AID 1347357)
In short: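 Caspase-Glo 3/7 luminescence (15 min, room temperature) measured apoptosis after an 18-hour, 37 degrees C exposure of HEK293 cells (500 cells/well) to compounds in 11 points.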

[3] = HEK293 24hr Apoptosis Induction qHTS against the NCATS CANVASS Library (AID 1347359)
In short: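 HEK293 cells (500/well, DMEM + 10% FBS) were exposed to compounds in an 11-point series for 24 hours at 37 degrees C, then caspase-3/7 activity was read by Caspase-Glo DEVD luciferase luminescence after 15 min.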

[4] = HPAF-II 18hr Apoptosis Induction qHTS against the NCATS CANVASS Library (AID 1347360)
In short: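 Caspase-3/7 activation was measured with luminescent Caspase-Glo 3/7 reagent (15 min, RT) in HPAF-II cancer cells (500 cells/well). Before detection, cells had been treated for 18 h at 37 C with compounds (11 points).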

[5] = system: NAD(P)H diaphorase (Clostridium kluyveri); experiment: Diaphorse counterscreen qHTS: Assay Interference Panel against the NCATS CANVASS Library (AID 1347362)
In short: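 Clostridium kluyveri diaphorase in PBS with 0.01% Tween-20 was preincubated 15 min at room temperature in the dark with compounds (11-point series). Resorufin fluorescence (ex 525/20, em 598/25) was read 5 min after adding resazurin/NADH.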

[6] = target: Luciferin 4-monooxygenase (Photinus pyralis) (UniProt P08659); experiment: Firefly luciferase counterscreen qHTS: Assay Interference Panel against the NCATS CANVASS Library (AID 1347363); further: series mostly up to about 57 µM
In short: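 Purified P. pyralis luciferase was added to compounds (11-point series) preincubated 15 min at room temperature with substrate containing 0.013 mM D-luciferin and 0.013 mM ATP; luminescence was read after 5 min.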

[7] = KB-3-1 Cancer Cell Toxicity qHTS against the NCATS CANVASS Library (AID 1347366); further: nearly all actives have a fitted effect of over 75% in size
In short: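 CellTiter-Glo luminescence measured viability after 72 h at 37C. KB-3-1 cells were seeded at 500 per well in DMEM/10% FBS.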

[8] = qHTS for ATAD5 Agonist screened against the NCATS CANVASS Library (AID 1347367);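 further: luciferase reporter driven by ATAD5 which rises upon DNA damage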
In short: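 Genotoxicity via ATAD5-luciferase luminescence after 16 h compound exposure (11-point series) at 37C in HEK293T-ATAD5 cells. CellTiter-Fluor viability read precedes the luminescence read; MMS serves as positive control.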

[9] = G06 Cancer Cell Toxicity qHTS against the NCATS CANVASS Library (AID 1347368); further: nearly all actives have a fitted effect of over 60% in size
In short: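 ATP luminescence (CellTiterGlo) readout of cytotoxicity. Canine G06 glioma cells, 500/well, 72 hr incubation at 37C with compounds; bortezomib titration served as control.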

[10] = MCF7 Cancer Cell Toxicity qHTS against the NCATS CANVASS Library (AID 1347369)
In short: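 Cytotoxicity was measured as CellTiterGlo luminescence (ATP) after 72 h at 37 °C. The cells were MCF7 at 500 per well, with an 11-point compound concentration series.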

[11] = qHTS for ATAD5 Antagonist screened against the NCATS CANVASS Library (AID 1347370);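 further: HEK293T cells carrying an ATAD5 luciferase reporter co-treated with 10 µM 5-fluorouridine; series mostly up to about 46 µM; nearly all actives have a fitted effect of over 65% in size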
In short: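 HEK293T-ATAD5 luc reporter, 2000 cells/well; 5hr attach; cpd + 10 uM 5-FUrd; 16hr 37C, 5% CO2. Readouts: CellTiter-Fluor fluorescence (1hr), then Amplite luciferase luminescence (30min RT).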

[12] = J3T Cancer Cell Toxicity qHTS against the NCATS CANVASS Library (AID 1347371)
In short: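 Dog glioma J3T, 500 cells/well; cpd 11-pt qHTS; 72 hr, 37C/5% CO2; CellTiterGlo ATP luminescence readout.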

[13] = target: Nuclear receptor subfamily 1 group I member 3 (Homo sapiens) (UniProt Q14994); experiment: qHTS for Constitutive Androstane Receptor (CAR) Antagonist screened against the NCATS CANVASS Library (AID 1347372);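 further: cells stimulated with 50 nM CITCO agonist so inhibition reflects antagonism; series mostly up to about 46 µM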
In short: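 Cells were seeded and left 4hr to attach, then received compound at 11 concentrations and 50 nM CITCO. Following 24hr incubation, fluorescence viability and luciferase luminescence were read sequentially.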

[14] = target: Nuclear receptor subfamily 1 group I member 3 (Homo sapiens) (UniProt Q14994); experiment: qHTS for Constitutive Androstane Receptor (CAR) Agonist screened against the NCATS CANVASS Library (AID 1347373);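 further: every well also contained 1.5 µM PK11195 alongside the test compound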
In short: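 Luciferase read-out (ONE-Glo, 30 min RT) of CYP2B6-2.2kb promoter activity in double-stable HepG2-hCAR cells after 24hr compound exposure with 1.5uM PK11195 present; viability measured first by CellTiter-Fluor.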

[15] = 10-beta competent E. coli microbial cell viability qHTS against the NCATS CANVASS Library (AID 1347376); further: series mostly up to about 46 µM
In short: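 Luminescence from BacTiter-Glo ATP detection served as the viability read-out; bacteria (0.2 OD) had been incubated overnight at 37C with pin-transferred compounds at 11 concentrations.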

[16] = qHTS for Inflammasome Signaling Inhibitors: IL-1-beta AlphaLISA screen against the NCATS CANVASS Library (AID 1347379);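 further: human THP-1 cells primed with LPS then triggered with ATP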
In short: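 THP-1, 1 hr compound pre-incubation, then LPS 250 ng/mL + ATP 1.25 mM (final); 16 hr total with compound; IL-1B AlphaLISA, ex 680/em 615 nm; 11-point qHTS, up to 57.5 uM final.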

[17] = Inflammasome Signaling qHTS Counterscreen: IL-1-beta AlphaLISA counterscreen against the NCATS CANVASS Library (AID 1347381);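 further: cell-free check with purified IL-1β in medium and no THP-1 cells; series mostly up to about 57 µM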
In short: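 Here, no cellular stimulation occurs; compounds in an 11-point series meet 4 pg purified IL-1-beta directly. Bead-based AlphaLISA detection follows (1 h acceptor/antibody, then 30 min donor, dark, room temperature), with excitation at 680 nm.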

[18] = Cytotoxicity qHTS for assessment of Hepg2 cells membrane integrity screened against the NCATS CANVASS Library (AID 1347387)
In short: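 LDH release read by fluorescence (560 nm ex/590 nm em) after CytoTox-ONE addition and 10 min RT; signal tracks lysed cells. HepG2, 2000 cells/well, plated overnight; compound 5 hr, 37C, 5% CO2, final 0.59 nM - 46 uM, 11 points.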

[19] = Viability qHTS for inhibitors of the SERCaMP assay screened against the NCATS CANVASS Library (AID 1347400); further: series mostly up to about 92 µM; nearly all actives have a fitted effect of over 70% in size
In short: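 CellTiter-Glo luminescence readout after 48 h compound exposure (11-pnt qHTS series) of SH-SY5Y-GLuc SERCaMP MJH297 cells seeded at 1000 cells/well; bortezomib positive control.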

[20] = qHTS for H2AX Agonists against the NCATS CANVASS Library (AID 1347378)
In short: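 Phospho-H2AX (S139) in CHO-K1 lysates measured by HTRF, reported as 665/615 nm emission ratio after 24 hr antibody incubation at room temperature. Cells were first treated with a compound series for 3 hr at 37C (0.76% DMSO final).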

Measured: Potency

Sequence of Luciferin 4-monooxygenase (Photinus pyralis) (P08659 whole entry, looked up): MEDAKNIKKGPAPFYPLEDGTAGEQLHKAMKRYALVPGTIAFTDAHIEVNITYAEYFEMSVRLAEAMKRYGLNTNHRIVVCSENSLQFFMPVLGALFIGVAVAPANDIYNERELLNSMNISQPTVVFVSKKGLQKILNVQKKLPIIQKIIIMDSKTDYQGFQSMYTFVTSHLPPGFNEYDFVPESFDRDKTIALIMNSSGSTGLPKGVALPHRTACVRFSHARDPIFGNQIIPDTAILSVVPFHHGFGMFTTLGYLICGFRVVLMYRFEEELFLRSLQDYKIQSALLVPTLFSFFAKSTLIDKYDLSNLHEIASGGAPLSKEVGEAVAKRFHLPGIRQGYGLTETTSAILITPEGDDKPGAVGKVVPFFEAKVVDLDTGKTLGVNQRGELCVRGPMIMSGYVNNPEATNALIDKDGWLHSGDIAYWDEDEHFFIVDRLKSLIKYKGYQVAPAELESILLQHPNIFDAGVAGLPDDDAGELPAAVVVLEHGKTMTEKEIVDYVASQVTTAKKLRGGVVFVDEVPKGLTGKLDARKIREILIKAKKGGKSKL
Sequence of Nuclear receptor subfamily 1 group I member 3 (Homo sapiens) (Q14994 whole entry, looked up): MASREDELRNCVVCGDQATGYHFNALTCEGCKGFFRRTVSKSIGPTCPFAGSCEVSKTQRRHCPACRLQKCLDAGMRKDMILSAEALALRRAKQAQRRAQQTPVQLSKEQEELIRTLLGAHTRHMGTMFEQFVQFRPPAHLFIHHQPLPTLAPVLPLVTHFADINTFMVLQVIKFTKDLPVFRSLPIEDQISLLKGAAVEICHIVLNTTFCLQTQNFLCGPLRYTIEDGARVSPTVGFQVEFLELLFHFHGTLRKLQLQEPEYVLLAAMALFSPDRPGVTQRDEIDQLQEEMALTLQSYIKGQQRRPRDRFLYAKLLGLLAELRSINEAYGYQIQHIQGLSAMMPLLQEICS

O=C1c2c(O)cc(O)cc2OC(c2ccc(O)cc2)C1O (configuration not stated)
inactive: [1] | [2] | [3] | [4] | [5] | [6] | [7] | [8] | [9] | [10] | [11] | [12] | [13] | [14] | [15] | [16] | [17] | [18] | [19]

C/C(=C\[C@@H](C)CC/C=C/CC/C=C/C(=O)O)[C@@H](O)[C@H](C)C(=O)CCCC1CC(=O)NC(=O)C1
inactive: [1] | [2] | [3] | [4] | [5] | [6] | [7] | [8] | [9] | [10] | [11] | [12] | [13] | [14] | [15] | [20] | [16] | [17] | [18] | [19]

COC(=O)[C@]1([C@H]2CCC(=O)O2)CC(=O)c2c(O)cc(C)cc2O1
inactive: [1] | [2] | [3] | [4] | [5] | [6] | [7] | [8] | [9] | [10] | [11] | [12] | [13] | [14] | [15] | [20] | [16] | [17] | [18] | [19]

C/C=C(/CO)C(=O)O[C@@H]1[C@H](O)[C@@H](C(=O)OC)O[C@@H]2C[C@H]3OC(n4cnc5c(N)ncnc54)[C@H](OC)[C@H]3O[C@@]12O (some centres not stated)
inactive: [1] | [2] | [3] | [4] | [5] | [6] | [7] | [8] | [9] | [10] | [11] | [12] | [13] | [14] | [15] | [20] | [16] | [17] | [18] | [19]

CC(CCC[C@]1(C)C(=O)C=C[C@@]23C[C@]4(C)O[C@@H](C[C@@H]4[C@H]2O)C31)C(=O)O (some centres not stated)
inactive: [1] | [2] | [3] | [4] | [5] | [6] | [7] | [8] | [9] | [10] | [11] | [12] | [13] | [14] | [15] | [20] | [16] | [17] | [18] | [19]

COc1c(O)cc(O)c2c(=O)cc(-c3ccccc3)oc12
inactive: [1] | [2] | [3] | [4] | [5] | [6] | [8] | [9] | [10] | [11] | [12] | [13] | [14] | [15] | [20] | [17] | [18] | [19]
